Many of the other results were omitted from the sample, so hits are more common in it than they were.
Pf Dd2 inh = Plasmodium falciparum Dd2 growth inhibition | hit rate 4.3% among 120,000 | P. falciparum Dd2 growth, SYBR Green, 72 h | Potency, µM (doses to about 28.9 µM), for the others: at the top dose activity, negative = inhibition, actives largely listed as inhibitors; active = well fitted inhibition curve with a large enough effect;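 also: plate controls were DMSO vehicle for no effect and reference drug for full effect; nearly all actives have a fitted effect of over 65% in size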
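Infected erythrocytes (Dd2, 0.3% parasitemia, 2.5% hematocrit final) are added to compound in RPMI-1640/Albumax II medium, grown 72 h at 37C in low oxygen, then lysed with saponin/Triton-X containing SYBR Green and read by fluorescence.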
Active calls of the source: *; i = inactive; [ ] = dose if it differs, or a comment. Potency is read from the fitted curve at half-maximal effect.

SMILES	Pf Dd2 inh
CC(C)S(=O)(=O)N1CC(n2cc(C(=O)NCc3ccccc3)nn2)C1	-26.8%
c1ccc(CCc2noc(-c3ccc(N4CCCOCC4)nc3)n2)cc1	-25.5%
CCCS(=O)(=O)N1CCC(CCOC)(NC(=O)C2CC2)CC1	-1.1%
CN(Cc1ccc(F)cc1)Cc1ccc(-c2ccccc2)cc1	-10.7%[44.1 µM]
COc1ccc(-c2nnc(C[C@@H]3C[C@@H](C(C)C)[C@H](CO)C=C3C)o2)cc1	10µM*
O=C1c2[nH]nc(-c3ccccc3O)c2C(c2cccc(O)c2)N1Cc1ccncc1 (stereo unspecified)	12.4%
CCN(CC)Cc1ccc2c(c1)CN(C(=O)N(CC)CC)CCO2	-15.0%
CCCN(Cc1nccn1C)C(=O)c1cn(Cc2ccc(F)cc2)nn1	5.5%
O=C(N[C@H]1CCN2C(=O)c3cc(-c4ccccc4)ccc3NC(=O)[C@H]12)c1cnccn1	11.2µM*
Cc1noc(C)c1C(=O)NC1CCCc2c1[nH]c1ccc(F)cc21 (stereo unspecified)	-10.9%
CCOc1ccc(NC(=O)CC2C(=O)N(c3ccccc3)C(=O)N2C2CCCC2)cc1 (stereo unspecified)	-10.2%
NC(=O)CN1C(=O)CO[C@H]2CN(Cc3ccc(Cl)cc3)C[C@H]21	-16.4%[44.1 µM]
COc1ccccc1N1CCN(S(=O)(=O)c2ccc(-c3coc(C)n3)cc2)CC1	41.1%
CCOc1ccccc1C(=O)N1CCN(CCc2ccccn2)CC1	3.98µM*
CCn1c(CO)nnc1C1CC(NC(=O)c2nn(C)c(C)c2Cl)C1 (stereo unspecified)	-20.9%
CN1CCN(C(=O)CC[C@@H]2CNC(=O)[C@@H]3C[C@H](NC(=O)c4cccc(F)c4)CN23)CC1	11.4%[44.1 µM]
CCS(=O)(=O)N1CCC(Cc2ncc(C)n2Cc2ccccc2)C1 (stereo unspecified)	11.2µM*
CCCNC(=O)CSc1nc(-c2ccc(OC)cc2)cc(C(F)(F)F)n1	i
Cc1cnc(CN(C)C(=O)CC(c2ccccc2)c2ccc(Cl)cc2)[nH]1 (stereo unspecified)	8.91µM*
CCCCN(C)CCCNC(=O)Cn1ncc2c3ccccc3n(Cc3cccc(Cl)c3)c2c1=O	5.62µM*
CC(=O)NCC(=O)N1Cc2ccccc2CC2(CCCN(C)C2)C1 (stereo unspecified)	5.4%
O=C(CCc1nnn2c1CN(C(=O)c1ccc(F)cc1)CC2)NC1CC1	-10.8%
COc1ccc(-c2cc(N3CCC(NC(=O)c4ccc(Cl)cc4)C3)n[nH]2)cc1 (stereo unspecified)	i
Cc1ncc2c(n1)C[C@@H]1CC[C@H]2N1C(=O)c1ccoc1	10.7%
O=C(c1ccccc1)N1CCC2(CC1)C(=NC1CCCCC1)NC(=O)N2c1cccnc1	1.4%
SMILES	Pf Dd2 inh
Cc1nc2cccnc2n1CC1CCCN(S(=O)(=O)c2ccc3c(c2)CCC3)C1 (stereo unspecified)	-28.4%
COc1ccc(-c2cc3ccc(O)c(CN4CCOCC4)c3oc2=O)cc1OC	10µM*
N#Cc1ccccc1Cn1nnc2c(=O)[nH]c(C3CCCN(S(=O)(=O)c4ccc(F)cc4)C3)nc21 (stereo unspecified)	i
COc1ccccc1CNC(=O)C1CCN(C(=O)c2ncn3c2COC(c2ccccc2)C3)CC1 (stereo unspecified)	-22.7%
Cc1noc(C2CC3(CCN(C(=O)Cn4c(=O)oc5ccccc54)CC3)CN2C)n1 (stereo unspecified)	-29.3%
CCOc1cc(C2CC(=O)Nc3c2c(C)nn3-c2nc(C)cc(C)n2)ccc1O (stereo unspecified)	-28.2%
CC(=O)N1CC2(CCN(C(=O)c3ccc(Cl)cc3)CC2)Cc2ccccc21	2.6%
COc1ccccc1C(=O)N1CC(Oc2ccc(-c3nc(C)no3)cc2)C1	i[5.79 µM]
CN(C)C(=O)CN1CCCC(CO)(CC2CC2)C1 (stereo unspecified)	-19.8%
COc1ccc(-c2nc3ccccc3o2)cc1NC(=O)COc1cc(C)cc(C)c1	i
Cc1ccc(-c2csc(-c3c(N)c(C(=O)c4ccc5c(c4)OCO5)n4ccccc34)n2)cc1C	i
O=C(c1ccncc1)N1CCC2(CC1)NCCc1c2[nH]c2ccccc12	i
CC1CCCCN1Cc1nc2c(c(=O)n(C)c(=O)n2C)n1Cc1ccc(Br)cc1 (stereo unspecified)	15.6%
COc1ccc(-c2coc3c2c(C)cc2oc(=O)c(C)c(C)c23)cc1	-17.6%
O=[S+]1([O-])NCC2(CCN(Cc3cccc(C(F)(F)F)c3)C2)Oc2ccncc21 (stereo unspecified)	0.4%
CCN1CCN(CC(O)COc2cccc(CNCCCc3scnc3C)c2)CC1 (stereo unspecified)	i
O=C(c1ccoc1)N1CCCC(c2nc(C3CCOCC3)no2)C1 (stereo unspecified)	52.1%
CC1CCN(C(=O)Cn2cc(SCC(=O)NCc3ccccc3)c3ccccc32)CC1	-11.9%
O=C(c1ccc(C2CCCNC2)cc1)N1CCC(Oc2cccc(F)c2)CC1 (stereo unspecified)	12.6µM*
O=C(NC1CCN(c2cc(-c3ccc(Cl)cc3)[nH]n2)C1)c1ccncc1 (stereo unspecified)	i
COc1ccc2[nH]c3c(c2c1)CCNC31CCN(C(=O)c2ccncc2)CC1	i
CCn1ncc(N2CCC(NC(=O)c3ccc4c(c3)OCO4)CC2)cc1=O	30.9%
Cc1ccc(C2=NC3(CCN(C(=O)c4cc(F)ccc4F)CC3)ON2)cc1	i
CN(CC1CCN(CCc2ccc(F)cc2)CC1)C1CCN(Cc2cccnc2)CC1	6.31µM*
COC(=O)c1cn([C@H]2CO[C@H]3[C@@H]2OC[C@@H]3NCCCc2ccccc2)nn1	3.7%[44.1 µM]
SMILES	Pf Dd2 inh
CCOC(=O)c1ccc(NC(=O)N2Cc3[nH]cnc3C[C@H]2c2nc(-c3ccc(OC(F)(F)F)cc3)no2)cc1	i
COc1ccc(NC(=O)c2c(NC(=O)c3ccncc3)sc3c2CCC(C(C)(C)C)C3)cc1 (stereo unspecified)	57.9%
CCN(C(=O)C1CCN(S(=O)(=O)c2ccc3c(c2)CCCN3C(C)=O)CC1)c1cccc(C)c1	12.6µM*
COc1ncccc1-c1csc(CN2CCCC(C)(NC(C)=O)C2)c1 (stereo unspecified)	i
Cn1cnc(S(=O)(=O)N2CCCC(c3nnnn3-c3ccccc3)C2)c1 (stereo unspecified)	-1.6%
CCN(CC)CCCNC(=O)c1cn2ccnc(-c3ccccc3)c2n1	i
O=C1CCN(C(=O)c2ccc3ccccc3n2)CCOCCN1	4.4%
CC(C)Cc1nc(CN2C[C@@H]3CC[C@H](C2)N(Cc2ccccc2)C3)no1	10µM*
Cc1cc2c(-c3cccnc3)nc(-c3c(C)noc3C)cc2[nH]1	i
CC(C)(C)OC(=O)N1CCC(c2c(C(=O)N3CCN(c4ncccn4)CC3)cnn2-c2ccccc2)CC1	-2.0%
CCCN1C(=O)c2[nH]nc(-c3ccc(F)cc3)c2C1c1ccc(O)c(OCC)c1 (stereo unspecified)	i
CC1(Cc2ccc3c(c2)OCO3)CCCN(C(=O)c2ccc3ncsc3c2)C1 (stereo unspecified)	-15.4%
CC(=O)N1CCC(NC[C@H]2O[C@H](Cc3cc(COc4ccccc4)on3)CC[C@@H]2O)CC1	i
CN1CC(=O)N(c2ccccc2)Cc2c(NCc3cccc(C(F)(F)F)c3)ncnc21	-7.4%
Cc1cc2c(cc1C(=O)N1C[C@@H](CN(C)CCO)[C@@H](CO)C1)OCCO2	-20.5%
O=C(Cc1ccc(Cl)cc1)N1C[C@@H](CO)[C@H](c2ccccn2)C1	19.8%

Compound activity from PubChem.
